Screening results (PubChem BioAssay)
Shown are actives, neighbours in structure and some others; about 7% of the full set was active somewhere.
KAT2A inh = qHTS Assay for Inhibitors of GCN5L2 | Histone acetyltransferase KAT2A (Homo sapiens), Q92830 | GCN5L2 HAT assay, ThioGlo1 CoA-SH fluorescence | Potency, µM (titrated, usually from 58.9 µM), for inactives: at the highest dose activity change, negative = inhibition, actives largely listed as inhibitors | hit rate 0.21% among 390,000; also: potency is read from the fitted curve at half-maximal effect; % is scaled to controls: 0 for no effect and ±100 for the full control effect
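qHTS, 1536-well. 20nM enzyme, pH 7.5 HEPES/EDTA/Tween-20 buffer; 15 min compound preinc., RT. Start: 75uM H3(1-25), 70uM AcCoA, 50uM ThioGlo1. Read Ex340/Em540 at t=0 (autofluorescence flag) and t=20 min.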
BAZ2B block = qHTS Assay for Inhibitors of BAZ2B | AID 504333, 2011 | hit rate 4.4% among 360,000 | Bromodomain adjacent to zinc finger domain protein 2B (Homo sapiens), Q9UIF8 | AlphaScreen BAZ2B-H3K14Ac peptide displacement | Potency, µM (titrated, usually from 114 µM), without a hit: at the top dose activity change, negative = inhibition, usual class: inhibitors; also: potency is read from the fitted curve at half-maximal effect; % is scaled to controls: 0 for no effect and ±100 for the full control effect; nearly all actives have a fitted effect of over 60% in size
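Protein-peptide AlphaScreen: BAZ2B 50 nM, b-H3K14Ac 50 nM, 1x PBS pH 7.4 + 0.01% Tween-20. Preincubation 30 min RT; cpd 30 min RT (top 110 uM); beads 20 min RT, light-protected.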
JMJD2A Tudor = qHTS Assay for Inhibitors of JMJD2A-Tudor Domain; AID 504339, 2011; AlphaScreen JMJD2A-Tudor / H3K4me3 peptide binding; Potency, µM (doses to about 114 µM), for inactives: top-dose activity change, negative = inhibition, most hits filed as inhibitors; hit rate 4.4% among 390,000; Lysine-specific demethylase 4A (Homo sapiens), O75164; also: potency is read from the fitted curve at half-maximal effect; % is scaled to controls: 0 for no effect and ±100 for the full control effect; nearly all actives have a fitted effect of over 50% in size
PI5P4K alpha inh = qHTS for Inhibitors of phosphatidylinositol 5-phosphate 4-kinase (PI5P4K); max response, %; hit rate 1.2% among 330,000; PI5P4Kalpha enzyme, ADP-Glo luminescence, 60 min; active compounds read low; active = max response of -50% or lower; inconclusive = between -30% and -50%; inactive = -30% or higher; also: value at the top dose of about 77 µM; % is scaled to controls: 0 for no effect and ±100 for the full control effect
Target sequence (P48426 whole entry, looked up): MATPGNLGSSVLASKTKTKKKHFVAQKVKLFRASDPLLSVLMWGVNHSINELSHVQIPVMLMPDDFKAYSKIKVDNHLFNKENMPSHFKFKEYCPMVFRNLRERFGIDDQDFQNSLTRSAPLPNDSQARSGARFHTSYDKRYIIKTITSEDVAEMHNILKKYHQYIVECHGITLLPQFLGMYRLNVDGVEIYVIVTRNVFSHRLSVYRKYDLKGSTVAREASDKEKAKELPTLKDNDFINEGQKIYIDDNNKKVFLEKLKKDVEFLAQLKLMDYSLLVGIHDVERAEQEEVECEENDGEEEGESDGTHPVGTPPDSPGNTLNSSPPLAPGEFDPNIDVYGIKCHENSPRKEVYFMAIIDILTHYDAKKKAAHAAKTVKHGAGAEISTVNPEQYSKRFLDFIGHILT
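Enzyme plus substrate dispensed, test compounds pinned in, then ATP (5 microM final) added. After 60 min at RT, ADP-Glo reagent 1 for 45 min and reagent 2 for 30 min preceded luminescence imaging.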
PLK1 PBD inh = qHTS for Inhibitors of PLK1-PDB (polo-like kinase 1 - polo-box domain): Primary Screen; Serine/threonine-protein kinase PLK1 (Homo sapiens), P53350; Plk1 PBD binding of FITC phosphopeptide, fluorescence polarization; Potency, µM, inactives show max response, negative = inhibition, most hits filed as inhibitors; hit rate 2.8% among 360,000; AID 720504, 2013; also: potency is read from the fitted curve at half-maximal effect; series mostly up to about 57 µM; % is scaled to controls: 0 for no effect and ±100 for the full control effect; nearly all actives have a fitted effect of over 65% in size
HP1b binding inh = HTS for Inhibitors of HP1-beta Chromodomain Interactions with Methylated Histone Tails. Potency, µM (series often up to 114 µM), without a hit: at the highest dose activity change, negative = inhibition, hits mostly inhibitors. Chromobox protein homolog 1 (Homo sapiens), P83916. hit rate 0.56% among 390,000. AlphaScreen HP1-beta / biotin-H3K9me3 peptide binding; also: potency is read from the fitted curve at half-maximal effect; nearly all actives have a fitted effect of over 70% in size
Target sequence (P83916 whole entry, looked up): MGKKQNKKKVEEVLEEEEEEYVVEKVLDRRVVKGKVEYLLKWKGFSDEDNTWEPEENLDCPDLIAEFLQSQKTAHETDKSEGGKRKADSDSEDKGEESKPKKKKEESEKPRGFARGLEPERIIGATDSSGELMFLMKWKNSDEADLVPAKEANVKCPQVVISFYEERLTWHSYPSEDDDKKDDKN
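Compound inhibition of the preformed complex between 50 nM HP1-beta and 50 nM biotinylated H3K9me3 peptide was read by AlphaScreen. Buffer was PBS pH 7.4 with 0.01% Tween-20. Incubations ran 30 min at room temperature, with 10 ug/mL donor/acceptor beads.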
* = called active by the depositor; ? = inconclusive; . = no result given; ! = a repeat was not active; [ ] = remark or other dose. Unless noted, calls follow the shape of the dose curve; as a rule, active = well fitted curve in the direction sought with a large enough effect; inconclusive = small, poorly fitted or top-dose-only effect, or another doubt; inactive = no such curve, though single readings can be large; an effect the other way counts as inactive or inconclusive.

SMILES | KAT2A inh | BAZ2B block | JMJD2A Tudor | PI5P4K alpha inh | PLK1 PBD inh | HP1b binding inh
COc1ccc(N2CCN(C(=O)c3cc(C4CC4)nn3-c3ccccc3)CC2)cc1 | -6% | 45µM* | 50µM* | 4 | -6% | ?
N/C(=N\OC(=O)CCCN1C(=O)c2ccccc2C1=O)c1ccccn1 | -4% | -7% | -6% | 0 | -3% | 17%
O=C(NC1CCN(C(=O)c2cccc([N+](=O)[O-])c2)CC1)c1ccccc1 | 2% | 0% | -6% | 1 | 4% | -3%
O=C(O)CSc1nnc(-c2cccs2)n1-c1ccc(Cl)cc1 | 6% | -18% | 18µM* | -25 | 27µM* | ?
Cc1ccccc1NC(=S)NC(=O)c1cc(-c2ccccc2)nc2ccccc12 | -4% | -37% | ? | -14 | 30µM* | -24%
O=C(Cc1ccc(Cl)cc1)NN1C(=O)c2ccccc2C1=O | -1% | 5% | -15% | -13 | 27µM* | 3%
COc1ccc(N2CCN(CCS(=O)(=O)c3cc(Cl)ccc3Cl)CC2)cc1 | 1% | 45µM* | ? | 4 | 0% | -22%
CCCCC(=O)NCc1nc2cccnc2n1Cc1ccc(OC)cc1 | -3% | -9% | -12% | . | . | 26%[57 µM]
COc1ccc(N2C(=O)C3C4C=CC(CC4)C3C2=O)c([N+](=O)[O-])c1 (stereo not drawn) | 0% | ? | -31% | . | -9% | 2%
CN(C)c1ccc(/C=C2/C(=O)N(c3ccc([N+](=O)[O-])cc3)N=C2N2CCOCC2)cc1 | -9% | 7.1µM* | . | . | . | .
Cc1cccc(N2C(=O)c3cccc4cccc(c34)C2=O)c1 | -11% | -2% | -27% | -4 | -5% | 57%
NC(=S)n1[nH]c(-c2ccc([N+](=O)[O-])cc2)c(N=Nc2ccc(O)cc2)c1=O | 4% | 50µM* | ? | -28 | ? | ?
COc1ccc(OC)c(S(=O)(=O)NCCCc2ccccc2)c1 | -1% | 12% | -24% | -6 | -13% | 40%
CCCCCCCCCCCCCCCC(=O)Nc1ccn(C2OC(CO)C(O)C2O)c(=O)n1 (stereo not drawn) | . | . | -5% | -2 | 1% | 24%
CC(C)(C)C(=O)Nc1sc2c(c1C(=O)Nc1ccccn1)CCCC2 | -3% | 6% | 45µM* | 5 | 27µM* | 12%
CN1CCCN(Cc2ccccc2C(F)(F)F)CC1 | -2% | 50µM* | 0.71µM* | 0 | -6% | ?
O=C(O)c1c[nH]c2ccc(F)cc2c1=O | -10% | 56µM* | 79µM* | 1 | -5% | -2%
CC(C)=CCC[C@H](C)C[C@@H]1CC2=C(C(=O)OC(C)(C)O2)[C@H](c2ccc(F)cc2)O1 | . | . | . | 17 | 4% | .
COc1ccc(CCNc2oc(COc3ccc(Cl)cc3)nc2C#N)cc1OC | -25% | 20µM* | ? | . | . | -21%
CC1CCc2[nH]c3ccc(C(=O)N4CCCC(C(F)(F)F)C4)cc3c2C1 (stereo not drawn) | -17% | 32µM* | ? | -6 | -3% | -4%
CCc1ccc(-n2c(=O)c3ccccc3n(Cc3ccccc3C#N)c2=O)cc1 | -1% | 0% | -13% | . | . | 4%
O=C(N/N=C\c1c(O)ccc2ccccc12)c1cncc(Br)c1 | -11% | 35µM* | 56µM* | -17 | 35% | 68%
COC(=O)N/N=C/c1cc(C)n(-c2cccc3ccccc23)c1C | -3% | 79µM* | ? | -16 | -5% | ?
Cc1ccc(CNC(=O)C2CCN(S(=O)(=O)c3cccs3)CC2)cc1 | -15% | 8% | 89µM* | -13 | ? | 8%
COc1ccccc1-n1c(CNC(=O)c2ccc(S(=O)(=O)N3CCCCC3)cc2)n[nH]c1=S | -2% | -16% | 8.9µM* | 2 | -11% | 20%
SMILES | KAT2A inh | BAZ2B block | JMJD2A Tudor | PI5P4K alpha inh | PLK1 PBD inh | HP1b binding inh
Cc1ccc(CN2CCN(/N=C/c3cc(Br)ccc3F)CC2)cc1 | 2% | 50µM* | ? | 12 | 8% | -1%
COc1ccc(-c2ccc3ncnc(N(C)Cc4csc(C)n4)c3c2)cc1OC | . | . | -15% | . | . | .
NNC(=O)c1ccc2c(c1)S(=O)(=O)NNC2=O | -6% | -32% | 28µM* | -12 | ? | 77%
O=C(COC(=O)c1cc(NS(=O)(=O)c2cccs2)ccc1O)Nc1ccc(F)c(F)c1F | -4% | -16% | -15% | 3 | -6% | 20%
COc1cc(C(=O)Oc2ccc(Br)cc2C(=S)N2CCOCC2)cc(OC)c1OC | -14% | -30% | -36% | -27 | 17µM* | ?
COc1ccc(C2C(C(=O)Nc3cc(C)on3)c3ccccc3C(=O)N2C)cc1OC (stereo not drawn) | -9% | -3% | -30% | . | -8% | 14%
Cc1ccc(S(=O)(=O)N2CCCN(C(=O)CNC(=O)c3cccc(C)c3)CC2)cc1 | 3% | 5% | -7% | -2 | -15% | 69%
O=C(NCC(F)(F)F)c1ccc2sc([C@H]3C[C@H](O)[C@@H](CO)O3)nc2c1 | . | . | . | -2 | -14% | .
CCC(NC(=O)Nc1cc(OC)ccc1OC)c1c(-n2cccc2)sc2c1CCN(CC)C2 (stereo not drawn) | -5% | 40µM* | 56µM* | . | . | ?
COc1cc2c(cc1OC)/C(=C/C(=O)N1CCOCC1)NC(C)(C)C2 | ? | -17% | ? | 7 | -7% | 2%
CC(=O)c1ccc(NC(=O)C2CCN(c3nnc(C)c4c(C)n(-c5ccccc5)nc34)CC2)cc1 | -23% | ? | ? | . | . | 24%
Cc1cc(C)cc(OCC(=O)NN2C(=O)c3ccccc3C2=O)c1 | 0% | 1% | -24% | -1 | -8% | 40%
Cn1c(N)c(C(=O)COC(=O)/C=C/c2cccc(Cl)c2)c(=O)n(C)c1=O | -2% | . | -13% | 20 | 0% | 28%
C#CCOCCOCCOCCNc1nc(N2CCN(C(=O)[C@H](CCC(=O)O)n3cc(C(N)Cc4ccc(O)cc4)nn3)CC2)nc(N2CCN(C(=O)[C@H](CCC(=O)O)n3cc(C(N)Cc4ccc(O)cc4)nn3)CC2)n1 (stereo partly drawn) | 6% | 50µM* | 50µM* | -9 | 7% | 32%
CCN(C(=O)CSc1nc2ccccc2c(=O)n1Cc1ccc(C)cc1)C1CCS(=O)(=O)C1 (stereo not drawn) | ? | -1% | -19% | 0 | -4% | -3%
CC1CCN(C(=O)CCc2ccc(Oc3cc([N+](=O)[O-])cc([N+](=O)[O-])c3)cc2)CC1 | -1% | 28µM* | 13µM* | 1 | -14% | 45µM*
c1ccc(-c2nn3c(Cn4nnc5ccccc54)nnc3s2)cc1 | -17% | 1% | ? | . | 13µM* | ?
CCC(C)Sc1nc2c(c(=O)[nH]1)C(c1cccs1)C1=C(CCCC1=O)N2 (stereo not drawn) | -28% | . | -19% | ? | -2% | 32%
